According to PubChem BioAssay (EPA / NIEHS):
The source made the active and inactive calls. How the source made its calls: active means hit-call score of the fitted dose curve at least 0.9, where 1 is the maximum; inactive means score below 0.9.

Tests used:
[1] = read-out: Macrophage colony-stimulating factor (MCSF), CSF1 (gene 1435); assay: BSK_hDFCGF_MCSF: BioMAP Diversity Plus: hDFCGF Assay for Macrophage colony-stimulating factor (MCSF) Biomarker Activity (AID 2283060); conditions: primary human foreskin fibroblasts; actives raise or lower the signal
Procedure, shortened: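 Human foreskin primary fibroblasts were treated with test chemical for 24 h, and M-CSF was then measured by ELISA. Data were fitted bidirectionally against DMSO as the negative control and activity baseline.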

[2] = BSK_hDFCGF_SRB: Viability Assessment in the BioMAP Diversity Plus: hDFCGF Assay (AID 2283061); conditions: primary human foreskin fibroblasts;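 further: cells exposed to compound for 24 h before the read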
Procedure, shortened: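 Human foreskin primary fibroblasts were treated with compound and assessed 24 h after dosing. Total protein was measured by sulforhodamine B staining (0.1% SRB after 10% TCA fixation, 560 nm read) as a cytotoxicity marker, with bidirectional fitting against DMSO baseline.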

[3] = read-out: TIMP metallopeptidase inhibitor 1 (TIMP1), TIMP1 (gene 7076); assay: BSK_hDFCGF_TIMP1: BioMAP Diversity Plus: hDFCGF Assay for TIMP metallopeptidase inhibitor 1 (TIMP1) Biomarker Activity (AID 2283062); conditions: primary human foreskin fibroblasts; actives raise or lower the signal
Procedure, shortened: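 Primary human foreskin fibroblasts in the hDFCGF system were dosed with compound for 24 h, then TIMP-1 was measured by ELISA. Activity was fitted bidirectionally relative to DMSO control; parallel SRB staining assessed cytotoxicity.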

[4] = read-out: Monokine induced gamma interferon (MIG), CXCL9 (gene 4283); assay: BSK_hDFCGF_MIG: BioMAP Diversity Plus: hDFCGF Assay for Monokine induced gamma interferon (MIG) Biomarker Activity (AID 2283063); conditions: primary human foreskin fibroblasts; actives raise or lower the signal
Procedure, shortened: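 ELISA read-out of MIG from primary human dermal fibroblasts 24 h post-dosing. Gain or loss of signal fitted bidirectionally, DMSO as baseline.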

[5] = read-out: Matrix Metallopeptidase 1 (MMP1), MMP1 (gene 4312); assay: BSK_hDFCGF_MMP1: BioMAP Diversity Plus: hDFCGF Assay for Matrix Metallopeptidase 1 (MMP1) Biomarker Activity (AID 2283064); conditions: primary human foreskin fibroblasts; actives raise or lower the signal
Procedure, shortened: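 MMP1 levels quantified by ELISA 24 h after dosing human dermal fibroblast cultures, with parallel SRB total-protein staining for overt cytotoxicity. Data fitted in both directions against DMSO baseline.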

[6] = read-out: Vascular cell adhesion molecule 1 (VCAM1), VCAM1 (gene 7412); assay: BSK_hDFCGF_VCAM1: BioMAP Diversity Plus: hDFCGF Assay for Vascular cell adhesion molecule 1 (VCAM1) Biomarker Activity (AID 2283065); conditions: primary human foreskin fibroblasts; actives raise or lower the signal;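 on AC50: VCAM-1 protein level quantified by ELISA after 24 h chemical exposure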
Procedure, shortened: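 Primary human foreskin fibroblasts (hDFCGF system) were dosed with chemical and VCAM-1 was measured by ELISA 24 h later. Bidirectional curve fitting used DMSO as negative control and activity baseline.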

[7] = read-out: Plasminogen activator inhibitor-1 (PAI1), SERPINE1 (gene 5054); assay: BSK_hDFCGF_PAI1: BioMAP Diversity Plus: hDFCGF Assay for Plasminogen activator inhibitor-1 (PAI1) Biomarker Activity (AID 2283066); conditions: primary human foreskin fibroblasts; actives raise or lower the signal
Procedure, shortened: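 PAI-1 levels in human dermal foreskin fibroblasts were quantified by ELISA 24 h after dosing, with gain or loss analysed against DMSO. Overt cytotoxicity was checked by sulforhodamine B total-protein staining in parallel cultures.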

[8] = read-out: Intercellular Adhesion Molecule 1 (ICAM1), ICAM1 (gene 3383); assay: BSK_KF3CT_ICAM1: BioMAP Diversity Plus: KF3CT Assay for Intercellular Adhesion Molecule 1 (ICAM1) Biomarker Activity (AID 2283067); conditions: primary human keratinocytes with fibroblasts; actives raise or lower the signal
Procedure, shortened: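 Human keratinocyte plus foreskin fibroblast primary co-culture was exposed to chemical for 24 h. ICAM-1 was then quantified by ELISA, and the data were fit bidirectionally against DMSO as the negative control and baseline.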

[9] = read-out: Interferon-gamma inducible Protein 10 (IP10), CXCL10 (gene 3627); assay: BSK_KF3CT_IP10: BioMAP Diversity Plus: KF3CT Assay for Interferon-gamma inducible Protein 10 (IP10) Biomarker Activity (AID 2283068); conditions: primary human keratinocytes with fibroblasts; actives raise or lower the signal
Procedure, shortened: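 KF3CT co-culture (keratinocytes + foreskin fibroblasts), 24 h compound, IP-10 by ELISA; bidirectional fit vs DMSO baseline.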

[10] = BSK_KF3CT_SRB: Viability Assessment in the BioMAP Diversity Plus: KF3CT Assay (AID 2283069); conditions: primary human keratinocytes with fibroblasts;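 further: fitted for both signal gain and loss against DMSO baseline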
Procedure, shortened: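 Cytotoxicity was gauged by SRB staining (0.1% SRB, 10% TCA fixation, 560 nm) of parallel cultures at 24 h. The cells were primary human skin keratinocytes co-cultured with fibroblasts, and activity was fitted in both directions against DMSO.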

Measured: AC50

OC1CCC(C2CCCCC2)CC1 (stereo not drawn)
inactive: all assays above

CCCCCCCCCCCCCCCS(=O)(=O)Oc1ccccc1
inactive: all assays above

Nc1cccc2c(N)cccc12
active: [1] 12.9 µM | [4] 16.3 µM | [6] 6.83 µM
inactive: all other assays above

N#C[C@@H]1CC(F)(F)CN1C(=O)CNC1CC2CCC(C1)N2c1ncccn1 (stereo partly drawn)
inactive: all assays above

CCCCCCCCC(=O)O
inactive: all assays above

CN1CCN(c2ccccc2/C=C2\SCCN(c3ccc(Cl)c(Cl)c3)C2=O)CC1
active: [1] 23.5 µM | [2] 28.3 µM | [3] 33.7 µM | [4] 39 µM | [5] 38 µM | [6] 31.8 µM | [7] 9.63 µM | [8] 31.8 µM | [9] 28.5 µM | [10] 30.8 µM

CCCCCCCCCCCCN1CCCC1=O
active: [1] 31 µM | [2] 34 µM | [3] 32.7 µM | [4] 39 µM | [5] 34.8 µM | [6] 33 µM | [7] 30.6 µM | [8] 36.8 µM | [9] 35.5 µM | [10] 33.4 µM

CC(C)CCCCCCOC(=O)CCCCC(=O)OCCCCCCC(C)C
inactive: all assays above

CCCOc1sc(C(=O)N2CCC(c3cc(CN)ccc3F)CC2)c(C)c1Br
active: [1] 6.92 µM | [2] 6.53 µM | [3] 10.6 µM | [4] 9.21 µM | [5] 10.3 µM | [6] 9.91 µM | [7] 6.22 µM | [8] 10.6 µM | [9] 7.07 µM | [10] 5.28 µM

CC1=C(/C=C/C(C)=C/C=C/C(C)=C/C(=O)O)C(C)(C)CCC1
active: [1] 25.2 µM | [2] 34.5 µM | [3] 31.2 µM | [4] 31.8 µM | [6] 18.5 µM | [7] 20 µM | [8] 30.6 µM | [9] 25.6 µM | [10] 32.8 µM

CCCCC(CC)COC(=O)CCCCC(=O)OCc1ccccc1 (stereo not drawn)
inactive: all assays above

CC[C@H](c1ccc(O)cc1)[C@@H](CC)c1ccc(O)cc1
active: [1] 29.7 µM | [2] 30.4 µM | [4] 30.6 µM | [5] 31.2 µM | [7] 25 µM | [8] 32.9 µM | [9] 26.5 µM | [10] 32.5 µM
inactive: [3]

O=[N+]([O-])c1ccc(O)cc1
inactive: all assays above

Oc1cc2ccccc2c2ccccc12
active: [1] 2.72 µM | [2] 3.24 µM | [3] 3.41 µM | [4] 2.78 µM | [5] 2.93 µM | [6] 2.07 µM | [7] 2.4 µM | [8] 6.96 µM | [9] 7.34 µM
inactive: [10]

c1ccc2cc3c(ccc4ccccc43)cc2c1
inactive: all assays above

c1ccc2c(c1)ccc1ccccc12
inactive: all assays above

CCCCCCCCCCCCCC[N+](C)(C)C
active: [1] 2.81 µM | [2] 5.22 µM | [3] 5.39 µM | [4] 7.37 µM | [5] 9.7 µM | [6] 4.06 µM | [7] 2.85 µM | [8] 12.8 µM | [9] 4.81 µM | [10] 5.24 µM
